Results on 8 compounds are retold here after PubChem BioAssay (EPA / NIEHS).

A short description of assay [1]: ATG_M_61_CIS: Attagene CIS-FACTORIAL HepG2 Assay for M61 Transcription Factor (Internal Marker) (AID 2282937). The note with it: HepG2 Attagene CIS-FACTORIAL M61 internal marker reporter; actives raise or lower the signal. In outline: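 Endogenous transcription factor activity in HepG2 is read through transiently transfected cis-element reporter units. After 24 h dosing, RNA undergoes reverse transcription, PCR and primer extension with 6-FAM before capillary electrophoresis; DMSO-referenced bidirectional fit.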

The nature of assay [2]: ATG_EGR_CIS: Attagene CIS-FACTORIAL HepG2 Assay for human Early Growth Response 1 (EGR1) (AID 2282938). The note with it: HepG2 Attagene CIS-FACTORIAL EGR reporter mRNA; actives raise or lower the signal. The essentials:
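Activity is taken as induction or loss of reporter mRNA versus DMSO, fitted bidirectionally. Transcripts from cis-regulated reporter units in transiently transfected HepG2 were measured after 24 h by RT-PCR with capillary electrophoresis.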

A short description of assay [3]: ATG_M_19_CIS: Attagene CIS-FACTORIAL HepG2 Assay for M19 Transcription Factor (Internal Marker) (AID 2282939). The note with it: HepG2 Attagene CIS-FACTORIAL M19 internal marker reporter; actives raise or lower the signal. In outline: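 Signals come from fluorescence of labelled reporter-specific PCR fragments resolved by capillary electrophoresis, following 24 h treatment of HepG2 cells transfected with cis-promoter reporter units; activity was fitted in both directions relative to DMSO.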

A short description of assay [4]: ATG_Ets_CIS: Attagene CIS-FACTORIAL HepG2 Assay for human Erythroblast Transformation Specific (ETS) (AID 2282941). The note with it: HepG2 ETS cis-reporter transcription, actives raise or lower the signal. In outline: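 HepG2 cells transiently transfected with cis-promoter reporter transcription units were dosed for 24 h; reporter mRNA was measured by RT-PCR, 6-FAM primer extension, HpaI digestion and capillary electrophoresis, with bidirectional fitting against DMSO baseline.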

Assay [5] has as its target Hepatocyte nuclear factor 3-beta (Homo sapiens) (UniProt Q9Y261). Kind of assay: ATG_FoxA2_CIS: Attagene CIS-FACTORIAL HepG2 Assay for human Forkhead box A2 (FOXA2) (AID 2282942). The note with it: HepG2 cis-reporter transcription factor activity, 24 h; actives raise or lower the signal. In outline:
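Reporter transcript induction is measured by fluorescence after capillary electrophoresis of RT-PCR products from HepG2 cells exposed 24 h. Cis-regulated reporter units report endogenous factor activity; curves fitted both directions against DMSO.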

A short description of assay [6]: ATG_FoxO_CIS: Attagene CIS-FACTORIAL HepG2 Assay for human Forkhead box O (FoxO) (AID 2282943). The note with it: HepG2 Attagene cis-reporter, FoxO element, mRNA; actives raise or lower the signal. In outline: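 Values reflect reporter mRNA induction or loss in HepG2 cells 24 h post-dosing, fitted bidirectionally with DMSO as negative control and baseline. Detection used RT-PCR and fluorescence capillary electrophoresis.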

The nature of assay [7]: ATG_GATA_CIS: Attagene CIS-FACTORIAL HepG2 Assay for human GATA Binding Protein (AID 2282944). The note with it: HepG2 GATA cis-element reporter, Attagene multiplex mRNA; actives raise or lower the signal. In outline: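 After transfecting HepG2 cells with multiple cis-regulated reporter units, chemicals are dosed for 24 h; isolated RNA undergoes RT-PCR and fluorescent labeling before capillary electrophoresis, with activity expressed against DMSO.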

The nature of assay [8]: ATG_GLI_CIS: Attagene CIS-FACTORIAL HepG2 Assay for human Zinc Finger Protein GLI1 (AID 2282945). The note with it: HepG2, Attagene cis-factorial reporter mRNA, GLI element; actives raise or lower the signal. The essentials: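 HepG2 cells transiently transfected with cis-promoter multiplexed reporter units report endogenous transcription factor activity. After 24 h chemical exposure, reporter mRNA was quantified by RT-PCR, 6-FAM labelling, HpaI digestion and capillary electrophoresis, with bidirectional fitting against DMSO.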

Assay [9] in a line: ATG_GRE_CIS: Attagene CIS-FACTORIAL HepG2 Assay for human Glucocorticoid Response Elements (GRE) (AID 2282947). The note with it: HepG2 GRE cis-reporter, Attagene multiplex mRNA; actives raise or lower the signal. In outline: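 Following 24 h chemical exposure of transiently transfected HepG2 cells, total RNA was reverse-transcribed and reporter cDNA amplified, fluorescently labelled and sized by capillary electrophoresis. Signal gain or loss was fitted relative to DMSO vehicle.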

Assay [10] is described as follows: ATG_ISRE_CIS: Attagene CIS-FACTORIAL HepG2 Assay for human Interferon Regulatory Factor 1 (IRF1) binding to an Interferon-Stimulated Response Element (ISRE) (AID 2282948). The note with it: HepG2 ISRE cis-reporter (Attagene), mRNA transcription readout; actives raise or lower the signal. The essentials: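 HepG2 cells transiently transfected with multiplexed cis-promoter reporter units; after 24 h compound exposure, reporter mRNA quantified by RT-PCR, FAM labelling, HpaI digestion and capillary electrophoresis. Bidirectional fit versus DMSO baseline.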

The nature of assay [11]: ATG_M_32_CIS: Attagene CIS-FACTORIAL HepG2 Assay for M32 Transcription Factor (Internal Marker) (AID 2282949).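 Also: background control marker of the multiplexed CIS panel rather than a real target.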 The note with it: HepG2 Attagene cis-factorial M32 reporter, mRNA; actives raise or lower the signal. In outline:
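Fluorescent capillary electrophoresis peaks of HpaI-digested, FAM-labelled RT-PCR reporter products give the signal. Source: transiently transfected human liver HepG2 cells, 24 h after chemical dosing; bidirectional fitting against DMSO.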

Assay [12] is described as follows: ATG_M_06_CIS: Attagene CIS-FACTORIAL HepG2 Assay for M06 Transcription Factor (Internal Marker) (AID 2282950). The note with it: HepG2 Attagene CIS-FACTORIAL M06 internal marker reporter; actives raise or lower the signal. The essentials: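 HepG2 liver cells, 24 h exposure. Reporter transcripts from transfected cis-element constructs quantified by RT-PCR/capillary electrophoresis fluorescence. Bidirectional curve fit against DMSO.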

Assay [13] concerns the target Hypoxia-inducible factor 1-alpha (Homo sapiens) (UniProt Q16665). Kind of assay: ATG_HIF1a_CIS: Attagene CIS-FACTORIAL HepG2 Assay for human Hypoxia Inducible Factor 1 (HIF1A) (AID 2282951). The note with it: HepG2 Attagene cis-factorial HIF1a reporter transcription; actives raise or lower the signal. The essentials: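 Fluorescence intensity of capillary-separated, 6-FAM-labelled reporter amplicons gives mRNA induction in HepG2 cells carrying transfected cis-promoter reporter units; cells exposed 24 h, responses fitted up or down from DMSO.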

Assay [14] has as its target Hepatocyte nuclear factor 6 (Homo sapiens) (UniProt Q9UBC0). Kind of assay: ATG_HNF6_CIS: Attagene CIS-FACTORIAL HepG2 Assay for human Hepatocyte Nuclear Factor 6 (HNF6) (AID 2282952). The note with it: HepG2 Attagene cis-factorial HNF6 reporter transcription; actives raise or lower the signal. The essentials: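 HepG2 cells transiently transfected with cis-element-driven multiple reporter transcription units, dosed 24 h; reporter mRNA quantified by RT-PCR, FAM primer extension, HpaI digestion and capillary electrophoresis; bidirectional fit versus DMSO baseline.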

The target of assay [15] is Heat shock factor protein 1 (Homo sapiens) (UniProt Q00613). As to the kind of experiment: ATG_HSE_CIS: Attagene CIS-FACTORIAL HepG2 Assay for human Heat Shock Transcription Factor 1 (HSE) (AID 2282953). The note with it: HepG2 HSE cis-reporter, Attagene RNA transcription; actives raise or lower the signal. In outline:
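Endogenous transcription factor activity captured via cis-promoter reporter units transfected into HepG2; treatment lasted 24 h. Fluorescence intensity of reporter fragments analysed with bidirectional curve fitting, DMSO baseline.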

Assay [16] is described as follows: ATG_MRE_CIS: Attagene CIS-FACTORIAL HepG2 Assay for human Metal Responsive Element (MRE) (AID 2282954). The note with it: HepG2 MRE cis-reporter transcription, Attagene multiplex; actives raise or lower the signal. The essentials:
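Step one: transfect HepG2 with cis-regulated reporter units. Step two: dose 24 h. Step three: isolate RNA, RT-PCR, 6-FAM label, HpaI digest, capillary electrophoresis. Fit bidirectionally to DMSO.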

The target in assay [17] is Paired box protein Pax-6 (Homo sapiens) (UniProt P26367). Kind of assay: ATG_Pax6_CIS: Attagene CIS-FACTORIAL HepG2 Assay for human Paired Box 6 (PAX6) (AID 2282956). The note with it: HepG2 CIS-FACTORIAL PAX6 reporter transcription, RNA readout; actives raise or lower the signal. The essentials: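 HepG2 cells transiently transfected with multiplexed cis-promoter reporter units (endogenous TF activity) were dosed for 24 h. Reporter mRNA was quantified by RT-PCR, 6-FAM labeling, HpaI digestion and capillary electrophoresis; bidirectional fitting versus DMSO baseline.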
Chain of Paired box protein Pax-6 (Homo sapiens) (P26367 whole entry, looked up): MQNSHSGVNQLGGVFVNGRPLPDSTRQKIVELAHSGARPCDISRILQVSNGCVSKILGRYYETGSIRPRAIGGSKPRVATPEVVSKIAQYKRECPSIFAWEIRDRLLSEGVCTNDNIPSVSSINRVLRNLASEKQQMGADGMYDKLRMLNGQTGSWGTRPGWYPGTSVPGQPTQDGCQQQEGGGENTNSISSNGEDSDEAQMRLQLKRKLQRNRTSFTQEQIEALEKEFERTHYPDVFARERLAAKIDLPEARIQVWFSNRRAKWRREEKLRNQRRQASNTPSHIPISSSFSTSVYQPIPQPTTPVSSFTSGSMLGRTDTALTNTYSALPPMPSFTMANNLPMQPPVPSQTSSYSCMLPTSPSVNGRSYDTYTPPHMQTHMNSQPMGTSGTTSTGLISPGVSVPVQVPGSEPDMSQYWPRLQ

The target in assay [18] is Bile acid receptor (Homo sapiens) (UniProt Q96RI1). As to the kind of experiment: ATG_IR1_CIS: Attagene CIS-FACTORIAL HepG2 Assay for human Nuclear Receptor Subfamily 1 Group H Member 4 (NR1H4), IR1 submotif (AID 2282946). The note with it: IR1 reporter transcription, actives raise or lower the signal. The essentials: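 Transient MRTU transfection, HepG2; 24 h dosing; RNA → RT-PCR → 6-FAM primer extension → HpaI digest → capillary electrophoresis fluorescence. Gain/loss of signal fitted relative to DMSO.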
Chain of Bile acid receptor (Homo sapiens) (Q96RI1 whole entry, looked up): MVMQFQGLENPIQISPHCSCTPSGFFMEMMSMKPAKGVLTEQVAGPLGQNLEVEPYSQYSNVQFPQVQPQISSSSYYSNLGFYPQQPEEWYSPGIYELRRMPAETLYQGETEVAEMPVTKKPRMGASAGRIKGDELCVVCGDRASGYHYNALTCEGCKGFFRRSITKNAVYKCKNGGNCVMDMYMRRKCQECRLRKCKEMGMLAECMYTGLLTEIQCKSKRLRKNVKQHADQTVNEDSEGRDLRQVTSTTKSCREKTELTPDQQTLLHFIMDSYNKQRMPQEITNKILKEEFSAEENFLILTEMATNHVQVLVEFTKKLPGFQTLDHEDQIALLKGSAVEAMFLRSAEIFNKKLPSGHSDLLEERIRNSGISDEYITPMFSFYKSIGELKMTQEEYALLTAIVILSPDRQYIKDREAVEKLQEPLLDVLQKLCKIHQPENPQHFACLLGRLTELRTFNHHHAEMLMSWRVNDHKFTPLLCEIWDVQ

Assay [19] is described as follows: ATG_PBREM_CIS: Attagene CIS-FACTORIAL HepG2 Assay for human Phenobarbital-responsive Enhancer Module (PBREM) (AID 2282955). The note with it: HepG2 PBREM cis-reporter, Attagene multiplexed transcription; actives raise or lower the signal. The essentials:
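Cells were transfected with cis-element reporter units and treated for 24 h, after which RNA was extracted and reporter transcripts measured by RT-PCR and capillary electrophoresis.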

More than one record can exist for a structure, and the calls need not agree. Active and inactive are the calls of the source. The calls were made as follows: active = hit-call score of the fitted dose curve at least 0.9, where 1 is the maximum; inactive = score below 0.9.

Chain of Heat shock factor protein 1 (Homo sapiens) (Q00613 whole entry, looked up, the tested form may be a part): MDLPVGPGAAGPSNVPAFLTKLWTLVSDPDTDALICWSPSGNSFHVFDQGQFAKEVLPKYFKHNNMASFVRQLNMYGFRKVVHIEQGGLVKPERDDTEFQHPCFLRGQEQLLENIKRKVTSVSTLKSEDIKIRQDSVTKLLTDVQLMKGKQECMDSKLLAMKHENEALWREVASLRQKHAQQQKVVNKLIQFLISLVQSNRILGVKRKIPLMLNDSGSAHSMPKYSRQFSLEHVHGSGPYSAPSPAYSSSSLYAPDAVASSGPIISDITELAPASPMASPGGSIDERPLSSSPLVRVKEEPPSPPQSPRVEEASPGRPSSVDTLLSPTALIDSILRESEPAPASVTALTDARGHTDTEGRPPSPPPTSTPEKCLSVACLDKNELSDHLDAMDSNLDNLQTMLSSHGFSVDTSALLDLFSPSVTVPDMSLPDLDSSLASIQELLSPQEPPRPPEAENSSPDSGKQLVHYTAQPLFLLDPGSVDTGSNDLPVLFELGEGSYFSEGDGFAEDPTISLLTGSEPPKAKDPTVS
Chain of Hepatocyte nuclear factor 6 (Homo sapiens) (Q9UBC0 whole entry, looked up): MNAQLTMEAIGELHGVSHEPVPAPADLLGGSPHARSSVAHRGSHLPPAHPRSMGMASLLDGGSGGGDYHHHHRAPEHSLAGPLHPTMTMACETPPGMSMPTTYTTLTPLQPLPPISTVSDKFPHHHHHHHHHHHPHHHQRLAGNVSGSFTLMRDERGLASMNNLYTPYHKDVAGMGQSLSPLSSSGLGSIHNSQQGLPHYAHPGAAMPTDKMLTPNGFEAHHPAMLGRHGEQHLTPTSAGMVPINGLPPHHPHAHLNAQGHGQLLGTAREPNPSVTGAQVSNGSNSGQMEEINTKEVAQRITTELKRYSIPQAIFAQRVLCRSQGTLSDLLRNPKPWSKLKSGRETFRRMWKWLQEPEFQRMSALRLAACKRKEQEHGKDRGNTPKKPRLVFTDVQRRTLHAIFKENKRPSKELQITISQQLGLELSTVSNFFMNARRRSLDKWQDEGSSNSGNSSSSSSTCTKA
Chain of Hepatocyte nuclear factor 3-beta (Homo sapiens) (Q9Y261 whole entry, looked up): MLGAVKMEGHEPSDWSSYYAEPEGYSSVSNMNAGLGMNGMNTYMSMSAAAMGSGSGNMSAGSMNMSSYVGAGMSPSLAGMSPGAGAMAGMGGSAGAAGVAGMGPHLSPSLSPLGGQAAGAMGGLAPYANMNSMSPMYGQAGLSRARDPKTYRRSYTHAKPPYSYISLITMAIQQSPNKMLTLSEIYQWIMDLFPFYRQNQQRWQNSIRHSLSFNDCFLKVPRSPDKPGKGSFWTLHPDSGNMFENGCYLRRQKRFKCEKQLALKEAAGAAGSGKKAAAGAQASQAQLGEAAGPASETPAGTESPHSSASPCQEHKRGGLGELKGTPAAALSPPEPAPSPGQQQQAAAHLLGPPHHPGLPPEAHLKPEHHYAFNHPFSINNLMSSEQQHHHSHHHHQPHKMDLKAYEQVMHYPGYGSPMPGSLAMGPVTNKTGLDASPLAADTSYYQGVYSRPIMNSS
Chain of Hypoxia-inducible factor 1-alpha (Homo sapiens) (Q16665 whole entry, looked up): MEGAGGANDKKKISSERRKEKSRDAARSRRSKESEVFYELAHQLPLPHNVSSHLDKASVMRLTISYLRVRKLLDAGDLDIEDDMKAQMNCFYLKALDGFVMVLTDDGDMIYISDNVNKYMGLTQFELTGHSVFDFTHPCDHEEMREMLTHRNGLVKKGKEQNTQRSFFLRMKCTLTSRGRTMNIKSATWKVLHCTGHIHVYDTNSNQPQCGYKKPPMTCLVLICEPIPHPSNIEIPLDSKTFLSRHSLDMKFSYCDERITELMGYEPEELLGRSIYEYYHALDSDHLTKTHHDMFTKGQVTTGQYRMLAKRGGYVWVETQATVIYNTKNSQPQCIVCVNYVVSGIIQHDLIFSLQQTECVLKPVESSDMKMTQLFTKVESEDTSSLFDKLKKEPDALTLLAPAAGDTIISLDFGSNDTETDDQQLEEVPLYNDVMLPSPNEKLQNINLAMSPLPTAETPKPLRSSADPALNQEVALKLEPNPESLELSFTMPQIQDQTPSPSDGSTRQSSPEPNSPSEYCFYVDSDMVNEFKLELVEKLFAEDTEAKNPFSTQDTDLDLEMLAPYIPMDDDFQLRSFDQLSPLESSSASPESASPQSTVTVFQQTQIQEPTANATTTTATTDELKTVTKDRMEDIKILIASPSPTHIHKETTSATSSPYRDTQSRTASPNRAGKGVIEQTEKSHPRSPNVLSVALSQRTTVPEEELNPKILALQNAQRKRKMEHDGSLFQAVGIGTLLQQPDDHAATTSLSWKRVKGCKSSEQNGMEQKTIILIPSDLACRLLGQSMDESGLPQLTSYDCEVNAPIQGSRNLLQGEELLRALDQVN

For orientation: AC50 means the midpoint of the concentration-response curve, whichever way the signal moves. `COc1ccc(N)cc1`: the compound was classed as inactive in assay [1], in assay [2], in assay [3], in assay [4], in [5] and in assay [6]. Besides, the outcome in assay [7], in assay [8], in assay [9], in assay [10], in assay [11] and in assay [12] was inactive. The call in assay [13], in [14], in assay [15], in assay [16] and in assay [17] was inactive. In addition, the AC50 in assay [13] is 181 µM (active).

Consider `CCC[CH2][Sn]([CH2]CCC)([CH2]CCC)[CH2]CCC`, for which the compound was classed as inactive in assay [1], in assay [3], in assay [4], in [5], in assay [6] and in assay [8]. The call in assay [9], in [11], in assay [12], in assay [13], in [14] and in assay [16] was inactive. Besides, the AC50 in assay [2] is 5.14 µM (active); in assay [18], 0.378 µM (active); in [10] it was 11.1 µM (active); in assay [15], 17.1 µM (active); in assay [19], 2.9 µM (active); in assay [17], 11.1 µM (active).

As for `C[C@]12CC[C@@H](O)C[C@@H]1CC[C@@H]1[C@@H]2CC[C@]2(C)C(=O)CC[C@@H]12`, the result in [1], in assay [2], in assay [3], in assay [4], in assay [5] and in assay [6] was inactive. Further, the compound was classed as inactive in assay [7], in assay [8], in assay [9], in assay [11], in [14] and in assay [15]. Further, the outcome in [16] and in assay [17] was inactive.

Take `OCCN(CCO)CCO`: the result in assay [1], in [2], in assay [3], in assay [4], in [5] and in [6] was inactive. The compound was called inactive in assay [7], in [8], in assay [10], in [11], in assay [12] and in [13]. The result in assay [14], in [16], in assay [19] and in assay [17] was inactive.

As to `Cc1cc(Cl)ccc1OCCCC(=O)O`, the compound was classed as inactive in [1], in assay [2], in [3], in [4], in assay [5] and in assay [7]. Also, the compound was called inactive in [8], in assay [18], in assay [9], in [11], in assay [12] and in [13]. The outcome in assay [14], in assay [15], in assay [16], in assay [19] and in assay [17] was inactive.

On to `COc1nn(C(=O)NS(=O)(=O)c2ccccc2OC(F)(F)F)c(=O)n1C`, for which the result in [1], in assay [2], in assay [3], in assay [4], in assay [8] and in [18] was inactive. Also, the result in [9], in assay [10], in [12], in [13], in assay [14] and in [15] was inactive. Also, the outcome in assay [16], in assay [19] and in [17] was inactive.

`CC(C=O)Cc1ccc2c(c1)OCO2` (centres undefined): the call in assay [1], in [2], in [3], in [4], in [6] and in assay [7] was inactive. Moreover, the compound was classed as inactive in assay [8], in assay [18], in [9], in assay [10], in assay [11] and in assay [12]. Also, the compound was called inactive in assay [13], in assay [14], in [15], in assay [16], in [19] and in assay [17].

For the compound `CCOc1cc(C=O)ccc1O`, the result in [1], in assay [2], in assay [3], in assay [4], in assay [5] and in assay [6] was inactive. Moreover, the compound was called inactive in assay [7], in assay [8], in assay [9], in assay [10], in [11] and in [12]. Besides, the call in assay [13], in assay [14], in assay [15], in [16], in [19] and in [17] was inactive.
